Bioassay records deposited in PubChem BioAssay by National Center for Advancing Translational Sciences (NCATS).
ClpP mod: qHTS Assay for Activators of ClpP; ATP-dependent Clp protease proteolytic subunit (Bacillus subtilis (strain 168)), P80244; purified B. subtilis ClpP, FRET peptide cleavage, 20 min; Potency, µM (series often up to 57.5 µM); 1.9% of 340,000 active; active = well fitted falling curve with a large enough effect; inconclusive = small, poorly fitted or top-dose-only effect; inactive = no such curve, though single readings can be large or run the other way; note: the source files actives as falling curves though it sought activators and does not explain the sign; nearly all actives have a fitted effect of over 65% in size
Target sequence (P80244 whole entry, looked up): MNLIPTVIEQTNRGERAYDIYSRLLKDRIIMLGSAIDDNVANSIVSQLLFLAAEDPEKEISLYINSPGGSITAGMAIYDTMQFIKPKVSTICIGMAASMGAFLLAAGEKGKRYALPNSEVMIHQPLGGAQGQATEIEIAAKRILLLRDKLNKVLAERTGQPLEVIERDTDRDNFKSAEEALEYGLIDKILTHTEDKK
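Buffer: 100 mM Tris/HCl pH8, 100 mM KCl, 0.05% low protease BSA, 2.5% glycerol, 0.01% Tween-20. ClpP 10 microg/mL final; 20 min RT; delta FRET normalized to ADEP and DMSO controls.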
TDP1 cell CPT: DT40-hTDP1 cell growth loss with CPT; chicken DT40 Tdp1-/-;hTDP1 cells + 20 nM CPT, ATP luminescence, 48 h; Potency, µM (top dose mostly 46.2 µM), most hits filed as inhibitors; 12% of 420,000 active; note: nearly all actives have a fitted effect of over 55% in size
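Chicken DT40 Tdp1-/- cells complemented with human TDP1, 400 cells/well, exposed to compounds plus 20 nM camptothecin for at least 48 h at 37 C; viability read as ATP content by CellTiter-Glo luminescence.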
TDP1 cell noCPT: qHTS for Inhibitors of human tyrosyl-DNA phosphodiesterase 1 (TDP1): qHTS in cells in absence of CPT | 15% of 420,000 active | DT40 Tdp1-/- hTDP1 cells, no CPT, ATP luminescence, 48 h | Potency, µM (doses to about 46.2 µM), most hits filed as inhibitors; note: nearly all actives have a fitted effect of over 55% in size
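Growth kinetics read by CellTiter-Glo luminescence after ≥48 hr at 37 °C. Cells: DT40 Tdp1-/- stably carrying human TDP1, 400 per well, compound exposure in the absence of CPT (DMSO vehicle).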
IL-1B inflam inh: inhibitors of inflammasome signaling (IL-1 beta secretion); activity change, % at 57.5 µM; 4.7% of 360,000 active; THP-1 LPS/ATP IL-1B secretion, AlphaLISA, 16 h; hits give low values; AID 743279; in the data active = activity change below about -50%; inconclusive = mostly about -30% to -49%
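THP-1 cells pretreated 1 hr with compounds (up to 57.5 uM final), then stimulated with LPS (250 ng/mL final) plus ATP (1.25 mM final); secreted IL-1B measured by AlphaLISA after 16 hr, decreased signal indicating inhibition.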
DRD3 antagonist: antagonists of human D3 dopamine receptor | max response, negative = inhibition, % | AID 652054 | 2.5% of 360,000 active | D3R cells, DiscoveRx beta-arrestin luminescence, antagonist mode; hits give low values; in the data active = max response below about -50%; inconclusive = no clear call, values can overlap the other calls
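Cells plated overnight at 1500 cells/well, then exposed to library compounds with dopamine controls for 90 minutes at 37 degrees C. DiscoveRx reagent added for 30–60 minutes at room temperature; luminescence read, quantitative HTS format.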
D3 ag: activates the human D3 dopamine receptor; max activation, %; 0.58% of 410,000 active; AID 652048; D3R DiscoveRx beta-arrestin cells, luminescence, 90 min; in the data active = max activation above about 30%
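Agonist mode: compounds and dopamine controls were applied to plated cells for 90 min at 37 degrees C after an overnight attachment at 1500 cells/well. Luminescent read-out followed 30 - 60 minutes at room temperature with DiscoveRx detection reagent.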
Large screens that a line does not name were inactive. A selection: hits, their analogues and other compounds. The true share with any hit is near 21%. Unless noted, calls come from the whole dose curve; as a rule, active = well fitted inhibition curve with a large enough effect; inconclusive = small, poorly fitted or top-dose-only effect; inactive = flat fitted curve, though single readings scatter.

Cc1cccc2cc(CN(Cc3cccs3)C3(c4nnnn4C4CCCC4)CCCC3)c(=O)[nH]c12	TDP1 cell CPT inconclusive, TDP1 cell noCPT 21µM, DRD3 antagonist inconclusive
COCC(=O)Nc1cc(C(=O)NC2CCc3ccccc32)c2c(c1)nc(-c1ccncc1)n2C (configuration not stated)	TDP1 cell noCPT inconclusive (no result: ClpP mod, IL-1B inflam inh, DRD3 antagonist, D3 ag)
COc1cccc(CCC(=O)Nc2cccc(S(=O)(=O)N3CCCC3)c2)c1OC	TDP1 cell CPT inconclusive, TDP1 cell noCPT inconclusive
CC(C)C(C(=O)NCC1CCCO1)N(C(=O)CNS(=O)(=O)c1ccccc1)c1ccc(F)cc1 (configuration not stated)	none (no result: ClpP mod)
O=C(NC(=S)Nc1ccccn1)c1ccco1	TDP1 cell CPT 13µM, TDP1 cell noCPT inconclusive
O=C(c1cc(Cl)nc2ccccc12)N1CCN(Cc2ccc3c(c2)OCO3)CC1	TDP1 cell CPT inconclusive, TDP1 cell noCPT inconclusive
COc1ccccc1N1CCN(C(c2ccc(N(C)C)cc2)c2nnnn2CCc2ccccc2)CC1 (configuration not stated)	TDP1 cell noCPT inconclusive, DRD3 antagonist -51.2
COc1ccccc1/C=C/C(=O)c1c2c(c(C)[nH]c1=O)CCCC2	TDP1 cell CPT inconclusive, TDP1 cell noCPT inconclusive, IL-1B inflam inh -101
Cc1ccc(N2CCN(CC(O)COc3ccc([N+](=O)[O-])cc3)CC2)cc1 (configuration not stated)	IL-1B inflam inh inconclusive (no result: ClpP mod)
CCOc1ccc(/C=N/NC(=O)Cc2ccccc2)cc1CN1CC2CC(C1)c1cccc(=O)n1C2 (configuration not stated)	TDP1 cell CPT inconclusive, TDP1 cell noCPT 20.6µM, IL-1B inflam inh -104.5
Cn1c(N2CCOCC2)c(/C=N/OC(=O)c2cccnc2Cl)c2ccccc21	TDP1 cell CPT inconclusive, TDP1 cell noCPT inconclusive (no result: ClpP mod)
COc1ccccc1C(CNC(=O)COc1cc(C)ccc1Cl)N1CCCC1 (configuration not stated)	TDP1 cell CPT inconclusive, TDP1 cell noCPT inconclusive, IL-1B inflam inh -64
O=C(C1CCN(S(=O)(=O)c2cccc3cccnc23)CC1)N1CCCC1	DRD3 antagonist -78.5
O=C(CSc1n[nH]c(-c2ccncc2)n1)NCCc1ccccc1	TDP1 cell CPT inconclusive, TDP1 cell noCPT inconclusive
CCOC(=O)c1c(C)[nH]c(C(=O)CSc2nc(C)cc(C)n2)c1C	TDP1 cell CPT 15µM, TDP1 cell noCPT 21µM (no result: ClpP mod)
CCc1ccc(S(=O)(=O)Nc2cc3c(cc2C)n(C)c(=O)n3C)cc1	TDP1 cell CPT 5.17µM, TDP1 cell noCPT 2.91µM
COc1cccc(NC(=O)CSC2=NN3CCCC(=O)N=C3S2)c1	TDP1 cell noCPT inconclusive (no result: ClpP mod)
NS(=O)(=O)c1ccc(NC(=O)CSc2nc(Nc3ccccc3)nc(N3CCOCC3)n2)cc1	TDP1 cell CPT 21µM, TDP1 cell noCPT 16µM
Cc1ccc(NC(=O)c2ccc3c(=O)n4nc(Nc5ccccc5C)sc4nc3c2)cc1C	TDP1 cell CPT 2.9µM, TDP1 cell noCPT 5.8µM (no result: IL-1B inflam inh, DRD3 antagonist)
CCn1cc(SCC(=O)N2CCc3ccccc32)c2ccccc21	TDP1 cell CPT inconclusive, TDP1 cell noCPT 21µM
COC(=O)c1c(-c2cccs2)csc1NC(=O)COc1ccc(C(C)C)cc1	ClpP mod 28µM, TDP1 cell CPT inconclusive, TDP1 cell noCPT 21µM (no result: IL-1B inflam inh, DRD3 antagonist)
Cc1cc(C)c(S(=O)(=O)NCCS(=O)(=O)N2CCN(c3ccccc3)CC2)c(C)c1	TDP1 cell CPT 23.1µM, TDP1 cell noCPT 18.4µM (no result: IL-1B inflam inh, DRD3 antagonist)
COc1ccccc1C(c1nnnn1Cc1ccco1)N1CCN(c2cccc(C)c2C)CC1 (configuration not stated)	TDP1 cell CPT 18.4µM, TDP1 cell noCPT 16.4µM, IL-1B inflam inh inconclusive
COc1cccc2sc(N(CCN(C)C)C(=O)c3ccc4c(c3)CCCC4)nc12	TDP1 cell CPT inconclusive, TDP1 cell noCPT inconclusive, DRD3 antagonist inconclusive
CC1CCCCN1C(=O)C1CCCCN1S(=O)(=O)c1cccc([N+](=O)[O-])c1 (configuration not stated)	TDP1 cell CPT inconclusive
COc1c(C)cc(C(O)c2ncc(-c3ccc(Cl)cc3)[nH]2)cc1C (configuration not stated)	TDP1 cell CPT inconclusive, TDP1 cell noCPT inconclusive
